CBFb-RUNX1 inh: blocks binding between human CBF-beta and RUNX1; AlphaScreen CBFb-His/RUNX1-biotin binding, biochemical; Potency, µM (series often up to 59.8 µM), inactives show top-dose activity, negative = inhibition, actives largely listed as inhibitors; 230,000 tested, under 10 active; also: % of control where 0% means no effect
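Room-temperature protein-protein interaction test with 30 nM each of His-tagged CBF-beta and biotinylated RUNX1, 15 min with compound, then 90 min with nickel plus streptavidin beads. Signal read in AlphaScreen mode.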
ALDH1A1 block: inhibitors of human aldehyde dehydrogenase 1A1; Purified ALDH1A1, NADH fluorescence, propionaldehyde substrate; actives 7.3% (n = 220,000); AID 1030; Potency, µM (doses to about 75.3 µM), inactives show at the highest dose activity, negative = inhibition, usual class: inhibitors; active = well fitted inhibition curve with a large enough effect, not every such curve was filed as active; inconclusive = small, poorly fitted or top-dose-only effect, or another doubt; inactive = no such curve, though single readings can be large or run the other way;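 also: potency is read from the fitted curve at half-maximal effect; plate controls were no enzyme wells and a reference inhibitor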
Target sequence (P00352 whole entry, looked up): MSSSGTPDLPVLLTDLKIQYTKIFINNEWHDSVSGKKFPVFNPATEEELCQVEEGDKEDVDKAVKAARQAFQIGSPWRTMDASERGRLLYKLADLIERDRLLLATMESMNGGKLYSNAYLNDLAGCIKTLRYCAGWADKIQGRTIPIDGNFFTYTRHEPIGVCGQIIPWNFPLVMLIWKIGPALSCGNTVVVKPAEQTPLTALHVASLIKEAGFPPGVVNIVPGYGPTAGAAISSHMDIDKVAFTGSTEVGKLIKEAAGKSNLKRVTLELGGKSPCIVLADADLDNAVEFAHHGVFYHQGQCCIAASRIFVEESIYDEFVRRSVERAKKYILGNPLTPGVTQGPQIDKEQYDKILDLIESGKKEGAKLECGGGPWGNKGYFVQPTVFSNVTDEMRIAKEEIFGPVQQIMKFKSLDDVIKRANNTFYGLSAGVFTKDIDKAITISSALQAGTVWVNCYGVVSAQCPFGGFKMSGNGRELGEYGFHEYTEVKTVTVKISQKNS
PNC inhibitor: blocks assembly of the perinucleolar compartment. actives 3.1% (n = 140,000). PC3M PTB-GFP, PNC prevalence imaging, 16 h; stronger effect = lower value. activity change (PNC), negative = inhibition, % at 10 µM. AID 2417;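 active = readout at or below -70, meaning at least 70% loss of cells showing the perinucleolar compartment, a nuclear body marking cancer cells; inconclusive = readout between -30 and a set limit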;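 also: plate controls were DMSO wells for no effect and camptothecin positive control wells for full effect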
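PC3M cells stably expressing PTB-GFP, 750–1000 cells/well, treated 16 h at 37 °C with compound (23 nl of library stock), in duplicate. After paraformaldehyde fixation and Hoechst stain, imaged at 20x; PNC prevalence scored by image analysis.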
HPGD block: inhibitors of human 15-hydroxyprostaglandin dehydrogenase (HPGD) | P15428 | purified HPGD, NADH fluorescence kinetic, PGE2 substrate | Potency, µM, for the others: at the highest dose activity change, negative = inhibition, hits mostly inhibitors | actives 4.3% (n = 150,000) | AID 894; active = well fitted inhibition curve with a large enough effect, not every such curve was filed as active; inconclusive = small, poorly fitted or top-dose-only effect, or another doubt; inactive = no such curve, though single readings can be large or run the other way; also: potency is read from the fitted curve at half-maximal effect; % is scaled to controls: 0 for no effect and ±100 for the full control effect
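NADH formation kinetics: reaction with 30 uM PGE2 and 1 mM NAD+ (final), 20 nM enzyme, Tris-HCl pH 8 with Tween 20, after 15 min compound preincubation at room temperature. Fluorescence change, last versus first of five reads.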
HttQ103 aggreg: mutant huntingtin aggregation inhibition | Potency, µM (doses to about 46.1 µM), without a hit: top-dose activity change, negative = inhibition, actives largely listed as inhibitors | PC12 HttQ103-GFP aggregates, Acumen cytometry, 40 h | actives 1.1% (n = 220,000); also: potency is read from the fitted curve at half-maximal effect; % is scaled to controls: 0 for no effect and ±100 for the full control effect; nearly all actives have a fitted effect of over 60% in size
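PC12 cells with ecdysone-inducible HTT exon1 Q103-GFP, induced by 100 nM tebufenozide, given compounds in a concentration series. GFP aggregates (1–25 um, 6 SD above background) counted in lysates by laser-scanning cytometry, 488 nm excitation.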
HTT cytoprotect: Huntington cell model cytoprotection by ATP luminescence; PC12 HTT-Q103 induced, cytoprotection, ATP luminescence, 40 h; Potency, µM (top dose mostly 56.4 µM), for inactives: cytoprotection (ATP increase), hits mostly activators; actives 0.14% (n = 230,000); AID 1471; also: potency is read from the fitted curve at half-maximal effect; % of control where 0% means no effect; nearly all actives have a fitted effect of over 45% in size
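PC12 cells with ecdysone-inducible HTT exon 1 Q103-GFP, induced with 100 nM tebufenozide and co-treated with library compounds in a dose series (1536-well, 1500 cells/well). Cytoprotection read as ATP content by ATPlite luminescence.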
The depositor's hits bear a star; [ ] = another dose, or the depositor's remark. An excerpt weighted towards active compounds, which were near 11% of everything screened. Unless noted, calls follow the shape of the dose curve; as a rule, active = well fitted curve in the direction sought with a large enough effect; inconclusive = small, poorly fitted or top-dose-only effect, or another doubt; inactive = no such curve, though single readings can be large; an effect the other way counts as inactive or inconclusive.

For CCOCCOC(=O)c1[nH]c2c(c1C)C(=O)CC(c1ccc(N(C)C)cc1)C2 (centres undefined) the results were CBFb-RUNX1 inh inconclusive, ALDH1A1 block 13µM*, PNC inhibitor -25, HPGD block -12%, HttQ103 aggreg -20% and HTT cytoprotect -13%[10 µM].
`COCC(=O)N1CCC2(CCCN(c3ccc(-c4ccccc4)cc3)C2)CC1` gave ALDH1A1 block inconclusive, HPGD block inconclusive and HTT cytoprotect -14%.
Screening O=C(CN(Cc1ccco1)C(=O)CNS(=O)(=O)c1ccc(Cl)cc1)NC1CCCCC1 returned CBFb-RUNX1 inh 1%, ALDH1A1 block 0%, PNC inhibitor -24, HPGD block -6%, HttQ103 aggreg -10% and HTT cytoprotect 6%[10 µM].
For O=c1cc(-c2ccc(O)cc2)oc2cc(OC3OC(CO)C(O)C(O)[C@H]3O[C@@H]3OC[C@@](O)(CO)C3O)cc(O)c12 (some centres undefined) the results were ALDH1A1 block -6% and HPGD block -24%.
For CC(C)Cn1c(N)c(C(=O)COC(=O)CC23CC4CC(CC(C4)C2)C3)c(=O)n(C)c1=O the results were CBFb-RUNX1 inh -2%, ALDH1A1 block inconclusive, PNC inhibitor 6, HPGD block -12%, HttQ103 aggreg 7.1µM* and HTT cytoprotect -8%[10 µM].
O=C1NC2(CCCc3ccccc32)C(=O)N1CCOc1ccc(Br)cc1 (centres undefined) was read as CBFb-RUNX1 inh 1%, ALDH1A1 block 4%, PNC inhibitor -9, HPGD block 16µM*, HttQ103 aggreg inconclusive and HTT cytoprotect -13%.
Cc1c(C(=O)NCCSCc2ccccc2)cccc1[N+](=O)[O-] was read as CBFb-RUNX1 inh -5%, ALDH1A1 block 3.2µM*, HttQ103 aggreg 12%[9.22 µM] and HTT cytoprotect -5%[10 µM].
For O=c1cnc2cnc(N3CCNCC3)nc2n1Cc1cccs1 the results were ALDH1A1 block inconclusive, HPGD block inconclusive and HTT cytoprotect -73%.
`Nc1ccc(O)c2c1C(=O)c1ccccc1C2=O` gave CBFb-RUNX1 inh 0%, ALDH1A1 block -4%, PNC inhibitor 9, HPGD block 13µM* and HttQ103 aggreg -3%.
`Cn1c(C(=O)NCCc2c[nH]c3ccccc23)cc2sccc21` gave CBFb-RUNX1 inh inconclusive, ALDH1A1 block -12%, PNC inhibitor -81*, HPGD block -13%, HttQ103 aggreg -9% and HTT cytoprotect -8%.
`CCC(C)c1ccccc1NC(=O)COC(=O)c1ccc(C)c(NC(=O)c2ccco2)c1` (centres undefined) gave CBFb-RUNX1 inh 6%, ALDH1A1 block 40µM*, PNC inhibitor inconclusive, HPGD block inconclusive, HttQ103 aggreg inconclusive and HTT cytoprotect 5%.
For CCCCS(=O)(=O)c1sc2nc(C)cc(C)c2c1N the results were CBFb-RUNX1 inh 2%, ALDH1A1 block -4%, PNC inhibitor -26, HPGD block 2.8µM*, HttQ103 aggreg -15% and HTT cytoprotect -17%[0.074 µM].
Screening Cc1ccc(C(=O)COC(=O)CN2C(=O)C3C4CCC(C4)C3C2=O)cc1[N+](=O)[O-] (centres undefined) returned CBFb-RUNX1 inh -7%, ALDH1A1 block 20µM*, PNC inhibitor 45, HttQ103 aggreg -9% and HTT cytoprotect 0%[10 µM].
Cc1cc(C)cc(NC(=O)C(OC(=O)c2sccc2C)c2ccccc2)c1 (centres undefined) was read as CBFb-RUNX1 inh 0%, ALDH1A1 block -1%, PNC inhibitor 62, HPGD block 3%, HttQ103 aggreg 11% and HTT cytoprotect -11%[1.9 µM].
Screening O=C(Nc1ccccc1)N1CCCc2ccccc21 returned CBFb-RUNX1 inh 6%, ALDH1A1 block 5%, PNC inhibitor -100*, HPGD block -28%, HttQ103 aggreg -8% and HTT cytoprotect -17%[10 µM].
`CCOc1cccc(C(=O)Nc2cccc(C(C)=O)c2)c1` gave CBFb-RUNX1 inh 11%, ALDH1A1 block 6%, PNC inhibitor 45, HPGD block -9%, HttQ103 aggreg 9% and HTT cytoprotect -2%[0.074 µM].
For O=C(OCC1CO1)C1CCCCC1C(=O)OCC1CO1 (centres undefined) the results were CBFb-RUNX1 inh -3%[21.7 µM], ALDH1A1 block 7%, HPGD block 1% and HTT cytoprotect -7%.
Screening CCOC(=O)c1ccccc1NC(=O)c1ccc2c(=O)n3c(nc2c1)CCCCC3 returned CBFb-RUNX1 inh 4%, ALDH1A1 block inconclusive, PNC inhibitor 39, HPGD block -20%, HttQ103 aggreg -23% and HTT cytoprotect -5%[10 µM].
For O=C(O)c1cc(Cl)cc(Cc2cc(Cl)cc(C(=O)O)c2O)c1O the results were ALDH1A1 block inconclusive, HPGD block inconclusive and HTT cytoprotect -12%[10 µM].
Cc1cccc(N(C(=O)Nc2ccccc2)C2=NCC(C)S2)c1 (centres undefined) was read as CBFb-RUNX1 inh 0%, ALDH1A1 block -3%, PNC inhibitor 9, HPGD block 18µM*, HttQ103 aggreg -5% and HTT cytoprotect -18%.
O=C(Oc1ccc2c(=O)c(Cl)coc2c1)c1cccnc1 was read as CBFb-RUNX1 inh 0%, ALDH1A1 block 20µM*, PNC inhibitor -26, HPGD block -21%, HttQ103 aggreg 17% and HTT cytoprotect -5%.
COCCn1c(C)cc(C(=O)COc2cccnc2[N+](=O)[O-])c1C was read as CBFb-RUNX1 inh -9%, ALDH1A1 block 5.6µM*, HttQ103 aggreg 21% and HTT cytoprotect 11%.
Screening Cc1ccc(-c2csc(N/N=C/C=C/c3ccccc3)n2)cc1 returned CBFb-RUNX1 inh 0%, ALDH1A1 block 22µM*, PNC inhibitor 90, HPGD block -26%, HttQ103 aggreg 2% and HTT cytoprotect -4%.
For Oc1c(Cl)cccc1C=Nc1cc(C(F)(F)F)ccc1N1CCCC1 the results were CBFb-RUNX1 inh -9%, ALDH1A1 block 2%, PNC inhibitor 6, HPGD block 16µM*, HttQ103 aggreg -10% and HTT cytoprotect 4%.
For CC(C)(C)N(NC(=O)OCc1ccccc1)C(=O)c1ccccc1 the results were CBFb-RUNX1 inh 2%, ALDH1A1 block 2%, PNC inhibitor -80*, HPGD block 0%, HttQ103 aggreg 19% and HTT cytoprotect -1%[10 µM].
